Data from PubChem BioAssay AID504444 (National Center for Advancing Translational Sciences (NCATS), 2011).
Where “and” joins values, the source holds several entries; their conditions need not be identical. Equal values may be shown once. Among all 360,000 compounds or so, about 7,500 (2.1%) were called active. Where a call stands in place of a potency, no number is given. Another 20% or so got no clear call; they are omitted. The call rests on the fitted dose curve; in most records, active means well fitted inhibition curve with a large enough effect; inconclusive means small, poorly fitted or top-dose-only effect, or effect the other way; inactive means flat fitted curve, though single readings scatter. The sample as a whole holds a higher share of actives than the screen did.

assay: Nrf2 qHTS screen for inhibitors; conditions: A549 ARE-Fluc reporter, luciferase luminescence, 18-24 h; series mostly up to 46 µM; further: nearly all actives have a fitted effect of over 60% in size
Outline: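 Concentration-response testing used A549 ARE_Fluc cells at 5000 cells/well. Following an 18-24 h compound incubation, viability was read by fluorescence (Ex 405/Em 525) and luciferase output by luminescence.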
Potency means the concentration at half of the fitted maximal effect.

Row | SMILES | Potency
1 | Clc1cccc(N=C2NN=C(c3ccc4c(c3)OCCO4)CS2)c1 | 5.17 µM (active)
2 | COc1ccccc1NC(=O)Nc1nc(CC(=O)Nc2ccccc2F)cs1 | inactive
3 | O=[N+]([O-])c1ccccc1S(=O)(=O)Nc1cccc2cccnc12 | 5.8 µM (active) and 11.6 µM (active)
4 | COC(=O)c1c(NC(=O)C2CC(C)=C(C)CC2C(=O)O)sc2c1CCCCC2 (centres undefined) | inactive
5 | COc1ccc(C(F)(F)F)cc1NC(=O)c1sc2nc(-c3cccs3)ccc2c1N | inactive
6 | O=C(NCc1ccccc1)c1cccc(NC(=O)N2CCSc3ncccc32)c1 | inactive
7 | CC(=O)Nc1cccc(-c2nc3ccccc3s2)c1C | 7.31 µM (active)
8 | CCOC(=O)c1ccc(NC(=O)C2CC(=O)N(c3ccc(C(C)C)cc3)C2)cc1 (centres undefined) | inactive
9 | O=C(c1ccccc1F)N1CCC(c2nc3c(nnn3Cc3cccc(F)c3)c(=O)[nH]2)CC1 | inactive
10 | O=C1N[C@H](Cc2c[nH]c3ccccc23)COC(=O)[C@H](Cc2ccc(F)cc2)C/C=C\C[C@H]1CC(=O)N(CCO)Cc1ccccc1 | inactive
11 | Cc1ccc(Oc2nc(-c3ccccn3)nc3ccccc23)cc1 | inactive
12 | CCSc1nnc(NC(=O)c2cc(=O)c3cc(C)c(C)cc3o2)s1 | inactive
13 | CC(=O)c1c(C)[nH]c(C(=O)OCC(=O)Nc2c(C)cccc2C)c1C | 13 µM (active)
14 | O=C(CNC(=O)c1ccc(Cl)c(C(F)(F)F)c1)OC(C(=O)Nc1cc(C(F)(F)F)ccc1Cl)c1ccccc1 (centres undefined) | inactive
15 | COC(=O)c1c(NC(=O)c2ccc(Cl)c(Cl)c2)sc2c1CCCC2 | inactive
16 | O=C(NOCc1ccccc1)c1cccc([N+](=O)[O-])c1 | inactive
17 | Cc1oc2c(c1C(=O)N1CCOCC1)C(=O)c1ccccc1C2=O | 16.4 µM (active)
18 | CCOC(=O)C1CCCN(C(=O)c2sc3nc(C)nc(N4CCOCC4)c3c2C)C1 (centres undefined) | inactive
19 | O=C(Nc1cccc(NC(=O)c2ccc(Br)cc2)c1)c1ccccc1 | inactive
20 | CCOC(=O)C1=CN(Cc2ccc(Br)cc2)S(=O)(=O)N(C)C1C (centres undefined) | inactive
21 | Cc1ccc(S(=O)(=O)N2CCC(C(=O)Nc3cc(C)ccc3C)CC2)cc1 | inactive
22 | O=C(c1cc(COc2ccc(F)c(F)c2)on1)N1CCOCC1 | inactive
23 | O=c1[nH]cnc2c1c(-c1ccccc1)cn2-c1ccc(F)cc1 | 25.9 µM (active)
24 | O=C(c1cc2cc(F)ccc2[nH]1)N1CCN(c2ccc(F)cc2)CC1 | inactive
25 | COc1cc(/C=C(\C#N)c2nc3ccccc3[nH]2)ccc1O | inactive

Row | SMILES | Potency
26 | COc1cc(OC)c(C(=O)OCC(=O)N2CC(=O)Nc3ccccc32)cc1OC | inactive
27 | NC(=S)NN=C1CCCC(C(F)(F)F)C1 (centres undefined) | inactive
28 | CCc1nn(CCCN2CCN(c3cccc(Cl)c3)CC2)c(=O)n1CCOc1ccccc1 | 16.4 µM (active)
29 | Cc1cc(C)c(NC(=O)CSc2nc3ccncc3[nH]2)c(C)c1 | inactive
30 | Cc1cc(N2CCCC2)ccc1NC(=O)COc1ccc(Cl)cc1 | inactive
31 | CCC(=O)Nc1ccc2nc(SCC(=O)N3CCc4ccccc43)sc2c1 | inactive
32 | O=C(Nc1ccc(F)cc1)c1ccc(S(=O)(=O)NCc2cccnc2)cc1 | 18.4 µM (active)
33 | COc1ccc(-c2ccc3ncnc(NCc4cccs4)c3c2)cc1OC | inactive
34 | Cc1ccc2onc(CC(=O)N3CCN(c4ccc(Cl)cc4)CC3)c2c1 | inactive
35 | O=C(c1c(F)cccc1F)N1CCN(S(=O)(=O)c2ccc3c(c2)OCCO3)CC1 | inactive
36 | CCn1ccnc1CN(C)C(=O)c1cc(COc2ccc(-n3cncn3)cc2)on1 | inactive
37 | COc1ccc(CN2C(CC(=O)Nc3cccnc3)c3ccc(C(F)(F)F)cc3S2(=O)=O)cc1 (centres undefined) | inactive
38 | O=C(/C=C/c1ccccc1)c1ccccc1O | 3.66 µM (active)
39 | COCCN(Cc1ccco1)C(=O)Cn1ncc2c([nH]c3ccccc32)c1=O | inactive
40 | CN(C)c1ccc(C2N(C)C(=O)c3ccccc3N2C)cc1 (centres undefined) | inactive
41 | CC(C)(C)c1ccc(Oc2ccc(N)cc2)cc1 | 4.11 µM (active)
42 | COC(=O)c1ccccc1NC(=O)c1ccc(C#N)cc1 | inactive
43 | O=[S+]([O-])(c1ccc2c(c1)OCCO2)N1CCN([S+](=O)([O-])c2c(Cl)cc(Cl)cc2Br)CC1 | inactive
44 | CC(NC(=O)c1ccccc1)C(=O)OCC(=O)Nc1cccc(S(=O)(=O)N2CCCC2)c1 (centres undefined) | inactive
45 | COc1cc(C2c3c(oc4ccccc4c3=O)C(=O)N2c2nc(C)c(C)s2)ccc1O (centres undefined) | inactive
46 | CCOc1ccc2oc(=O)cc(CN3CCN(C(=O)c4ccc(F)cc4)CC3)c2c1 | inactive
47 | CC(C)(C)OC(=O)N1CCC(C(=O)Nc2cccc(C(=O)NCCc3ccccc3)c2)CC1 | inactive
48 | COc1ccc(CC(=O)Nc2nc(-c3ccc(F)c(F)c3)cs2)cc1OC | 1.84 µM (active)
49 | COc1ccc(CCNc2nc(-c3cccc(NC(C)=O)c3)cs2)cc1OC | inactive
50 | CCN(Cc1ccccc1)C(=O)c1cn(-c2cccc(OC)c2)c(=O)c2ccccc12 | inactive

Row | SMILES | Potency
51 | O=C1OC(OC(=O)c2ccccc2Br)C(N2CCOCC2)=C1Cl (centres undefined) | inactive
52 | CCOc1cc(N2CCOCC2)c(OCC)cc1NC(=O)COc1cccc2cccnc12 | 20.6 µM (active)
53 | COc1ccc(S(=O)(=O)N/N=C\c2ccc(OC)c(COc3ccc(C)cc3[N+](=O)[O-])c2)cc1 | inactive
54 | Cc1cc(-c2ccc(C)c(S(=O)(=O)NC(C)Cc3ccco3)c2)on1 (centres undefined) | 18.4 µM (active)
55 | O=C(N/N=C/c1cccc([N+](=O)[O-])c1)c1ccncc1 | inactive
56 | COc1ccccc1C(=O)Nc1c(C(=O)Nc2ccc(C)cc2)oc2ccccc12 | inactive
57 | CCOc1ccc(Nc2nc3c(S(=O)(=O)c4cccc(Cl)c4)nnn3c3ccsc23)cc1 | 14.6 µM (active)
58 | Cc1cc(C(=O)NC2CC(C)(C)Cc3c2cnn3-c2ccccc2)n[nH]1 (centres undefined) | inactive
59 | O=C(OCCOc1ccccc1F)c1cc(S(=O)(=O)N2CCOCC2)ccc1F | inactive
60 | CCC(=O)OCCNc1nc(-c2ccccc2)nc2ccccc12 | inactive
61 | Cc1cc2c(cc1C)NC1(C[C@H]3CCC(=O)N4CC[C@@H](C1)[C@@H]34)C(=NC(C)(C)CC(C)(C)C)N2 (some centres undefined) | inactive
62 | Cc1ccc(NC(=O)NC2CCCCC2)cc1S(=O)(=O)N1CCOCC1 | inactive
63 | O=C(Nc1nnc(-c2ccco2)o1)c1ccc(S(=O)(=O)N2CCOCC2)cc1 | inactive
64 | Cc1cc(C(=O)Nc2c(C)nn(Cc3ccccc3)c2C)on1 | inactive
65 | CCCCCCSc1ccc(-c2nc3ccc(Cl)cn3c2NCc2ccccc2)cc1 | inactive
66 | N#CCc1c[nH]c2ccc([N+](=O)[O-])cc12 | inactive
67 | Cc1ccc(NC(=O)C2CC2)cc1S(=O)(=O)N1CCOCC1 | inactive
68 | NC(=O)C1CCN(C(=O)c2cc(S(=O)(=O)N3CCN(c4ccccc4)CC3)ccc2Cl)CC1 | inactive
69 | Cn1c(=O)c2c(nc(SCC(=O)Nc3ccc(F)cc3)n2Cc2ccc(Cl)cc2)n(C)c1=O | inactive
70 | CC1CC(C)(C)n2c(O)c(N=NC(N)=S)c3cccc1c32 (centres undefined) | 14.6 µM (active)
71 | Cc1ccc(NC(=O)CN2C(=O)CC(C)Sc3ccccc32)c(C)c1 (centres undefined) | inactive
72 | CC(=O)N1CCCc2cc(S(=O)(=O)CCC(=O)N3CCN(c4ccccc4)CC3)ccc21 | inactive
73 | O=c1c([N+](=O)[O-])cc(C(F)(F)F)cn1Cc1cccc(Cl)c1 | inactive
74 | CCCCNC(=O)CSc1nc2ccc(NC(=O)CSc3nnc(N)s3)cc2s1 | 16.4 µM (active)
75 | COc1cccc(-n2cc(C(=O)NCc3cccc(Cl)c3)c3ccccc3c2=O)c1 | inactive

Row | SMILES | Potency
76 | O=[N+]([O-])c1cccc2ncccc12 | inactive
77 | CCCCOc1ccc(C(=O)Nc2cccc(-c3nc4ccccc4o3)c2C)cc1 | inactive
78 | CC(=O)Nc1nc2ccccc2n1Cc1ccc(C)cc1 | 18.4 µM (active)
79 | CCOc1ccc(CNC(=O)CCc2c(C)nn(-c3ccc(N4CCCCC4)nn3)c2C)cc1 | inactive
80 | Cc1ccc(S(=O)(=O)N2CCCC(C(=O)N3CCN(C)CC3)C2)cc1 (centres undefined) | inactive
81 | CCC(=O)Nc1ccccc1-c1nc2ccccc2n(CC(=O)Nc2ccc(C)c(C)c2)c1=O | inactive
82 | COc1ccccc1N1CCN(c2ccc(=O)n(CC(=O)NCc3ccc(OC(C)C)cc3)n2)CC1 | inactive
83 | O=[N+]([O-])c1cc(Br)c(O)c(/C=N/Nc2nc3ccccc3s2)c1 | inactive
84 | CC1CC(C)CN(CC(=O)N2c3ccccc3CCc3ccccc32)C1 (centres undefined) | inactive
85 | O=[N+]([O-])c1cc(S(=O)(=O)Nc2cccc(Cl)c2)ccc1N=Nc1c(O)[nH]c2ccccc12 | 20.6 µM (active)
86 | O=C(Nc1ccc(N2CCOCC2)cc1)c1cccc(S(=O)(=O)N2CCOCC2)c1 | inactive
87 | O=C(C1CCCN(S(=O)(=O)c2ccccc2)C1)N1CCN(c2ccc(F)cc2)CC1 (centres undefined) | 23.1 µM (active)
88 | Cc1cc(=O)n2[nH]c(-c3cccc(Cl)c3)cc2n1 | inactive
89 | CC(=O)Nc1ccc(S(=O)(=O)NCCC(=O)N2CCN(c3ccccc3Cl)CC2)cc1 | inactive
90 | Cc1cc([N+](=O)[O-])c(=O)[nH]c1C | inactive
91 | CC1=NN(c2ccccc2)C(=O)C1C(=O)c1ccc([N+](=O)[O-])cc1 (centres undefined) | 25.9 µM (active)
92 | CCOc1ccc(NC(=S)N2CCC(NC(=O)c3ccccc3)CC2)cc1 | inactive
93 | COc1ccc(CC2c3cc(OC)c(OC)cc3CC[N+]2(C)CCC(=O)OCCCCCOC(=O)CC[N+]2(C)CCc3cc(OC)c(OC)cc3C2Cc2ccc(OC)c(OC)c2)cc1OC (centres undefined) | inactive
94 | O=C1c2ccccc2[C@@H]2C[C@@H](O)[C@H](Nc3ccccc3Cl)CCN12 | inactive
95 | CCC1([N+](=O)[O-])COC(c2ccc(C)cc2)OC1 (centres undefined) | inactive
96 | Cc1ccc(-n2c(=O)c3cccnc3n2CC(=O)Nc2ccccc2C(F)(F)F)cc1C | inactive
97 | CCOC(=O)C1CCN(C(=O)CN2C(=O)NC(C)(c3ccc4cc(OC)ccc4c3)C2=O)CC1 (centres undefined) | inactive
98 | C[C@@H]1NS(=O)(=O)c2cc(Cl)ccc2O[C@@H]1c1ccccc1 | inactive
99 | CCCCCCCCn1c2c(c(=N)c3c1CCC3)CCCC2 | 9.2 µM (active)
